Data on 16 compounds can be found in PubChem BioAssay (EPA / NIEHS).

What is called AC50 is the concentration giving half of the maximal activity seen.

The source made the active and inactive calls. Rule for the calls: active = hit-call score of the fitted dose curve at least 0.9, where 1 is the maximum; inactive = score below 0.9.

Read-out in assay [1]: Human Leukocyte Antigen - DR isotype (HLADR), HLA-DRA (gene 3122)
In words: BSK_CASM3C_HLADR: BioMAP Diversity Plus: CASM3C Assay for Human Leukocyte Antigen - DR isotype (HLADR) Biomarker Activity (AID 2283043).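 Note: cell-surface HLA-DR protein level quantified by ELISA.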 To be noted: primary human coronary artery smooth muscle cells; actives raise or lower the signal.

Read-out in assay [2]: Macrophage colony-stimulating factor (MCSF), CSF1 (gene 1435)
Briefly: BSK_CASM3C_MCSF: BioMAP Diversity Plus: CASM3C Assay for Macrophage colony-stimulating factor (MCSF) Biomarker Activity (AID 2283044).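 Note: M-CSF protein amount quantified by ELISA after 24 h exposure.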 To be noted: primary human coronary artery smooth muscle cells; actives raise or lower the signal.

Read-out in assay [3]: Low-density lipoprotein receptor (LDLR), LDLR (gene 3949)
Briefly: BSK_CASM3C_LDLR: BioMAP Diversity Plus: CASM3C Assay for Low-density lipoprotein receptor (LDLR) Biomarker Activity (AID 2283045).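 Note: LDLR protein level on the cell surface quantified by ELISA.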 To be noted: primary human coronary artery smooth muscle cells; actives raise or lower the signal.

Read-out in assay [4]: Monocyte Chemoattractant Protein-1 (MCP1), CCL2 (gene 6347)
In words: BSK_CASM3C_MCP1: BioMAP Diversity Plus: CASM3C Assay for Monocyte Chemoattractant Protein-1 (MCP1) Biomarker Activity (AID 2283046).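 Note: MCP-1 level quantified by ELISA 24 h after dosing.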 To be noted: primary human coronary artery smooth muscle cells; actives raise or lower the signal.

The nature of assay [5]: BSK_CASM3C_Proliferation: Cell Proliferation Assessment in the BioMAP Diversity Plus: CASM3C Assay (AID 2283047).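 Note: sulforhodamine B total protein stain as relative cell number at 560 nm; sub-confluent cells exposed 48 h before staining; fitted both ways against DMSO so gain or loss of cell number.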 The conditions noted are these: primary human coronary artery smooth muscle cells.
Read-out in assay [6]: Monokine induced gamma interferon (MIG), CXCL9 (gene 4283)
In words: BSK_CASM3C_MIG: BioMAP Diversity Plus: CASM3C Assay for Monokine induced gamma interferon (MIG) Biomarker Activity (AID 2283048).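 Note: MIG protein level measured by ELISA.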 To be noted: primary human coronary artery smooth muscle cells; actives raise or lower the signal.

Read-out in assay [7]: serum amyloid A (SAA), SAA1 (gene 6288)
Briefly: BSK_CASM3C_SAA: BioMAP Diversity Plus: CASM3C Assay for serum amyloid A (SAA) Biomarker Activity (AID 2283049).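 Note: SAA protein level quantified by ELISA.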 The conditions noted are these: primary human coronary artery smooth muscle cells; actives raise or lower the signal.

Assay [8] is described as follows: BSK_CASM3C_SRB: Viability Assessment in the BioMAP Diversity Plus: CASM3C Assay (AID 2283050).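 Note: total protein by SRB staining as cytotoxicity measure in parallel cultures; cells exposed to compound for 24 h.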 To be noted: primary human coronary artery smooth muscle cells.
Read-out in assay [9]: Thrombomodulin, THBD (gene 7056)
In words: BSK_CASM3C_Thrombomodulin: BioMAP Diversity Plus: CASM3C Assay for Thrombomodulin Biomarker Activity (AID 2283051).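 Note: thrombomodulin protein level measured by ELISA 24 h after dosing.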 The conditions noted are these: primary human coronary artery smooth muscle cells; actives raise or lower the signal.

Read-out in assay [10]: Tissue Factor, F3 (gene 2152)
Briefly: BSK_CASM3C_TissueFactor: BioMAP Diversity Plus: CASM3C Assay for Tissue Factor Biomarker Activity (AID 2283052).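 Note: cell surface tissue factor protein level read by ELISA.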 To be noted: primary human coronary artery smooth muscle cells; actives raise or lower the signal.

With `CN(C)C=O`, the result in assay [1], in assay [2], in assay [3], in assay [4], in assay [5] and in [6] was inactive. The result in [7], in [8], in assay [9] and in [10] was inactive.
Consider `CN1CCN(c2ccccc2/C=C2\SCCN(c3ccc(Cl)c(Cl)c3)C2=O)CC1`, for which the result in assay [1], in [2], in assay [4], in [6], in assay [7] and in assay [9] was inactive. Moreover, in assay [10], the result was inactive. For the same compound, the AC50 was 2.95 µM (active) in assay [3], 20 µM (active) in assay [5] and 20 µM (active) in assay [8].
Regarding `CCOC(=O)CC(O)(CC(=O)OCC)C(=O)OCC`, the outcome in assay [1], in assay [2], in assay [3], in assay [4], in [5] and in assay [6] was inactive. Also, the result in assay [7], in [8], in [9] and in assay [10] was inactive.
In the case of `CCCCCCCCCCCCCCCS(=O)(=O)Oc1ccccc1`, the result in [1], in assay [2], in assay [3], in assay [4], in assay [5] and in [6] was inactive. Further, the result in assay [7], in assay [8], in assay [9] and in assay [10] was inactive.
As for `CCCCCCCC(=O)O`, the result in assay [1], in assay [2], in assay [3], in assay [4], in assay [5] and in assay [6] was inactive. The outcome in [7], in assay [8], in [9] and in [10] was inactive.
With `O=C(O)Cc1cc(I)c(Oc2cc(I)c(O)c(I)c2)c(I)c1`, the result in assay [1], in [2], in assay [3], in assay [4], in assay [5] and in assay [6] was inactive. Further, the outcome in [7], in assay [8], in assay [9] and in assay [10] was inactive.
On to `NC(=O)N(O)[C@@H]1C=C[C@H](Oc2cccc(Oc3ccc(F)cc3)c2)C1`, for which the AC50 was 3.95 µM (active) in assay [1], 7.17 µM (active) in assay [5] and 9.41 µM (active) in assay [9]. Besides, the result in [2], in [3], in assay [4], in assay [6], in assay [7] and in assay [8] was inactive. The outcome in assay [10] was inactive.
Regarding `Nc1cccc2c(N)cccc12`, the outcome in assay [1], in [2], in [3], in assay [4], in [5] and in assay [6] was inactive. The outcome in assay [7], in assay [8], in assay [9] and in assay [10] was inactive.
`O=C(OCCOCCOC(=O)c1ccccc1)c1ccccc1`: the outcome in assay [1], in assay [2], in [3], in assay [4], in assay [5] and in [6] was inactive. The result in [7], in [8], in assay [9] and in assay [10] was inactive.
On to `CC(C)(C)c1cc(C(C)(C)C)c(O)c(C(C)(C)C)c1`, for which the outcome in [1], in assay [2], in [4], in assay [5], in assay [6] and in [7] was inactive. The outcome in [8] and in [10] was inactive. The AC50 in [3] is 11.8 µM (active); in assay [9], 6.88 µM (active).
On to `O=c1c(-c2ccc(O)cc2)coc2cc(O)ccc12`, for which the result in assay [1], in assay [2], in [3], in assay [4], in assay [5] and in assay [6] was inactive. For the same compound, the outcome in assay [7], in [8], in [9] and in assay [10] was inactive.
Regarding `c1ccc2c(c1)Cc1ccccc1-2`, the result in [1], in [2], in assay [3], in assay [4], in assay [5] and in [6] was inactive. Further, the outcome in [7], in [8], in [9] and in [10] was inactive.
On to `OC1CCC(C2CCCCC2)CC1` (stereo not given), for which the result in [1], in assay [2], in [3], in [4], in [5] and in assay [6] was inactive. Moreover, the result in assay [7], in [8], in [9] and in assay [10] was inactive.
On to `Cc1cc(CCN2CCN(c3nsc4ccccc34)CC2)cc2c1NC(=O)CC2(C)C`, for which the AC50 in assay [1] was 28.5 µM (active); in assay [2], 36.1 µM (active); in [3], 33.4 µM (active); in [4], 37.1 µM (active); in assay [5], 29.8 µM (active); in assay [6], 37.1 µM (active). For the same compound, the AC50 in assay [7] was 31.5 µM (active); in [8], 36.5 µM (active); in assay [9], 33.9 µM (active); in assay [10] it was 29.6 µM (active).
In the case of `OC1CCCCC1`, the result in assay [1], in assay [2], in [3], in assay [4], in assay [5] and in assay [6] was inactive. Also, the outcome in assay [8], in assay [9] and in [10] was inactive. Besides, in assay [7], the AC50 is 23.1 µM (active).
Regarding `CCCOC(=O)c1ccc(O)cc1`, the result in assay [1], in assay [2], in assay [3], in assay [4], in assay [5] and in [6] was inactive. For the same compound, the outcome in assay [7], in [8], in assay [9] and in assay [10] was inactive.
